In PubChem BioAssay (EPA / NIEHS):
“And” between values parts separate entries of the source, which are not always exact repeats. Equal values may be shown once. Inconclusive results are not listed. The source made the active and inactive calls. The calls were made as follows: active = hit-call score of the fitted dose curve at least 0.9, where 1 is the maximum; inconclusive = response in the unintended direction; inactive = score below 0.9.

What follows are compounds tested against human Peripheral-type Benzodiazepine Receptor (PBR), TSPO (gene 706) (UniProt P30536) (assay: NVS_MP_hPBR: NovaScreen (NVS) Membrane Protein Assay for human Peripheral-type Benzodiazepine Receptor (PBR) (AID 2283331)).
Description: NVS_MP_hPBR is a biochemical, single-readout assay that uses extracted gene-proteins from Human colonic cell membranes in a tissue-based cell-free assay. Measurements were taken 1 hour after chemical dosing in a 48-well plate.NVS_MP_hPBR is one of one assay component(s) measured or calculated from the NVS_MP_hPBR assay. It is designed to make measurements of radioligand binding, a form of binding reporter, as detected with scintillation counting signals by Filter-based radiodetection technology.Data from the assay component NVS_MP_hPBR was analyzed into 1 assay endpoint. This assay endpoint, NVS_MP_hPBR, was analyzed in the positive analysis fitting direction relative to DMSO as the negative control and baseline of activity. Using a type of binding reporter, loss-of-signal activity can be used to understand changes in the binding as they relate to the gene TSPO. Furthermore, this assay endpoint can be referred to as a primary readout, because the performed assay has only produced 1 assay endpoint. To generalize the intended target to other relatable targets, this assay endpoint is annotated to the transporter intended target family, where the subfamily is cholesterol transporter.
Binding assays used specific radioligands (tritiated, iodinated) with non-radioactive competitive displacement ligands in agonist or antagonist protocols (as indicated) and various reference compounds and inhibitors to titrate specific binding to receptors and transporters. Most enzyme assays (CYPs, kinases, phosphatases, proteases, HDACs) used recombinant protein and specific substrates (fluorescence mostly, some colorimetric and radioactive) and inhibitors, followed by a biochemical separation of substrate and product. All assays for the biochemical HTS were initially run in duplicate at a single concentration (10 uM for CYP450 assays and 25 uM for all others). […] Each assay was run with positive and negative controls, and concurrent controls on every plate. The follow-up (secondary) screen tested active chemical-pairs in concentration series, as well as a few additional assays not tested in the primary screen, some selected negative inactives, and several cases re-run in the concentration series for confirmatory purposes.

Sequence of human Peripheral-type Benzodiazepine Receptor (PBR), TSPO (gene 706) (P30536 whole entry, looked up): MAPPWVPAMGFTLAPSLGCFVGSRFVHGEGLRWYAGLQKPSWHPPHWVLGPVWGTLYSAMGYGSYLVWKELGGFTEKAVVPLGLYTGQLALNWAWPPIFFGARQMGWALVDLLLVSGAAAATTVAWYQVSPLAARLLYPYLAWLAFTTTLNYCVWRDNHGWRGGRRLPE

Row | SMILES | AC50 | outcome
1 | CCCCOCCOCCOCc1cc2c(cc1CCC)OCO2 | 26.9 µM (active) | 
2 | CCN(CC)C(=O)c1cccc(C)c1 | 20.1 µM (active) | 
3 | CN(C)C(=O)Nc1ccc(Cl)c(Cl)c1 | 19.9 µM (active) | 
4 | CC(=O)[C@H]1CC[C@H]2[C@@H]3CCC4=CC(=O)CC[C@]4(C)[C@H]3CC[C@]12C | 1.75 µM (active) and 1.51 µM (active) and 4.64 µM (active) | 
5 | COC(=O)c1ccccc1C(=O)O |  | inactive
6 | C=CCOC(Cn1ccnc1)c1ccc(Cl)cc1Cl (centres undefined) | 10.6 µM (active) | 
7 | CCNc1nc(N)nc(Cl)n1 |  | inactive
8 | Oc1ccc(C(c2ccc(O)cc2)C(Cl)(Cl)Cl)cc1 |  | inactive
9 | COc1nc(C)nc(NC(=O)NS(=O)(=O)c2ccccc2OCCCl)n1 |  | inactive
10 | CC(C)CCCCCCc1ccc(O)cc1 |  | inactive
11 | C[C@]12CC[C@@H]3c4ccc(O)cc4C[C@@H](CCCCCCCCCS(=O)CCCC(F)(F)C(F)(F)F)[C@H]3[C@@H]1CC[C@@H]2O (some centres undefined) |  | inactive
12 | CC(=O)S[C@@H]1CC2=CC(=O)CC[C@]2(C)[C@H]2CC[C@@]3(C)[C@@H](CC[C@@]34CCC(=O)O4)[C@H]12 |  | inactive
13 | CCCN(CCC)C(=O)SCC |  | inactive
14 | CCCCC(CC)CN1C(=O)C2C3C=CC(C3)C2C1=O (centres undefined) |  | inactive
15 | CCCCCOC(=O)COc1cc(N2C(=O)C3=C(CCCC3)C2=O)c(F)cc1Cl | 2.72 µM (active) | 
16 | CC1(C)C(C=C(Cl)Cl)C1C(=O)OCc1cccc(Oc2ccccc2)c1 (centres undefined) | 40.2 µM (active) | 
17 | COC(=O)CSc1cc(N=c2sc(=O)n3n2CCCC3)c(F)cc1Cl |  | inactive
18 | CC(C)(c1ccc(O)cc1)c1ccc(O)cc1 |  | inactive
19 | CCCCCCC(C)OC(=O)COc1nc(F)c(Cl)c(N)c1Cl (centres undefined) |  | inactive
20 | CCCCOC(=O)[C@@H](C)Oc1ccc(Oc2ccc(C(F)(F)F)cn2)cc1 |  | inactive
21 | CCCCC(CC)COC(=O)c1ccccc1C(=O)O (centres undefined) | 39.2 µM (active) | 
22 | S=C(S)NCCNC(=S)S.[Mn+2].[S-]C([S-])=NCCN=C([S-])[S-].[Zn+2] | 9.51 µM (active) and 4.71 µM (active) and 3.45 µM (active) | 
23 | S=C([S-])NCCNC(=S)[S-].[Mn+2] |  | inactive
24 | CCOC(=O)NCCOc1ccc(Oc2ccccc2)cc1 |  | inactive
